Experimental data taken from publication PMC5540273 (PLoS ONE, 2017).

Key:
Settings in all cases: concentration: 1 μM, replicates: in singlicate; n = 1
MEK2 = tested on: T1, MEK2
T1 construct: gene MAP2K2

MEK3 = tested on: T2, MEK3
T2 construct: gene MAP2K3

MEK4 = tested on: T3, MEK4
T3 construct: gene MAP2K4

MEK5 = tested on: T4, MEK5
T4 construct: gene MAP2K5

MEK6 = tested on: T5, MEK6
T5 construct: gene MAP2K6

MELK = tested on: MELK
MERTK = tested on: MERTK
MET = tested on: MET
MINK = tested on: T6, MINK
T6 construct: gene MINK1

MKK7 = tested on: MKK7
MKNK1 = tested on: MKNK1
MKNK2 = tested on: MKNK2
MLCK = tested on: T7, MLCK
T7 construct: gene MYLK3

MLK1 = tested on: T8, MLK1
T8 construct: gene MAP3K9

MLK2 = tested on: MLK2
MLK3 = tested on: MLK3
MRCKA = tested on: MRCKA
MRCKB = tested on: T9, MRCKB
T9 construct: gene CDC42BPB

MST1R = tested on: MST1R
MST1 = tested on: T10, MST1
T10 construct: gene STK4
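Further: KINOMEscan kinase panel screen.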

## Clc1cc(Cl)cc(Nc2ccnc(Nc3cc(Cl)cc(Cl)c3)n2)c1 [GSK175726]
MEK2
  %Inh: 0%
MEK3
  %Inh: 0%
MEK4
  %Inh: 0%
MEK5
  %Inh: 49%
MEK6
  %Inh: 3%
MELK
  %Inh: 8%
MERTK
  %Inh: 0%
MET
  %Inh: 0%
MINK
  %Inh: 18%
MKK7
  %Inh: 13%
MKNK1
  %Inh: 5%
MKNK2
  %Inh: 0%
MLCK
  %Inh: 0%
MLK1
  %Inh: 0%
MLK2
  %Inh: 0%
MLK3
  %Inh: 10%
MRCKA
  %Inh: 9%
MRCKB
  %Inh: 6%
MST1R
  %Inh: 14%
MST1
  %Inh: 0%

## O=C(Nc1ccc2c(c1)OCO2)NC1CCN(c2ccnc(Nc3ccc(F)cc3)n2)C1 (centres unmarked) [GSK1379724]
MEK2
  %Inh: 0%
MEK3
  %Inh: 0%
MEK4
  %Inh: 28%
MEK5
  %Inh: 17%
MEK6
  %Inh: 0%
MELK
  %Inh: 0%
MERTK
  %Inh: 0%
MET
  %Inh: 0%
MINK
  %Inh: 0%
MKK7
  %Inh: 0%
MKNK1
  %Inh: 0%
MKNK2
  %Inh: 3%
MLCK
  %Inh: 0%
MLK1
  %Inh: 0%
MLK2
  %Inh: 0%
MLK3
  %Inh: 2%
MRCKA
  %Inh: 2%
MRCKB
  %Inh: 16%
MST1R
  %Inh: 35%
MST1
  %Inh: 0%

## COC(=O)c1c(-c2ccccc2)c2cc(C(=O)O)ccc2c(=O)n1Cc1ccccc1
MEK2
  %Inh: 10%
MEK3
  %Inh: 7%
MEK4
  %Inh: 0%
MEK5
  %Inh: 4%
MEK6
  %Inh: 0%
MELK
  %Inh: 0%
MERTK
  %Inh: 0%
MET
  %Inh: 0%
MINK
  %Inh: 0%
MKK7
  %Inh: 0%
MKNK1
  %Inh: 0%
MKNK2
  %Inh: 0%
MLCK
  %Inh: 0%
MLK1
  %Inh: 41%
MLK2
  %Inh: 14%
MLK3
  %Inh: 0%
MRCKA
  %Inh: 0%
MRCKB
  %Inh: 0%
MST1R
  %Inh: 19%
MST1
  %Inh: 0%

## Cc1c(Cn2ccn3c(=O)cc(N4CCOCC4)nc23)cccc1C(F)(F)F [GSK2289044]
MEK2
  %Inh: 0%
MEK3
  %Inh: 17%
MEK4
  %Inh: 9%
MEK5
  %Inh: 0%
MEK6
  %Inh: 0%
MELK
  %Inh: 21%
MERTK
  %Inh: 15%
MET
  %Inh: 0%
MINK
  %Inh: 1%
MKK7
  %Inh: 16%
MKNK1
  %Inh: 0%
MKNK2
  %Inh: 0%
MLCK
  %Inh: 7%
MLK1
  %Inh: 0%
MLK2
  %Inh: 0%
MLK3
  %Inh: 3%
MRCKA
  %Inh: 0%
MRCKB
  %Inh: 0%
MST1R
  %Inh: 27%
MST1
  %Inh: 1%

## Cc1cccc(-c2nc(Nc3cccc(C(N)=O)c3)c3ccccc3n2)n1 [GW876019]
MEK2
  %Inh: 27%
MEK3
  %Inh: 14%
MEK4
  %Inh: 0%
MEK5
  %Inh: 20%
MEK6
  %Inh: 0%
MELK
  %Inh: 24%
MERTK
  %Inh: 11%
MET
  %Inh: 19%
MINK
  %Inh: 5%
MKK7
  %Inh: 0%
MKNK1
  %Inh: 0%
MKNK2
  %Inh: 0%
MLCK
  %Inh: 0%
MLK1
  %Inh: 4%
MLK2
  %Inh: 0%
MLK3
  %Inh: 0%
MRCKA
  %Inh: 38%
MRCKB
  %Inh: 32%
MST1R
  %Inh: 0%
MST1
  %Inh: 31%

## Cc1cc(-c2ccc3c(c2)CC[C@@H](N[C@@H](C)c2ccccc2)C3)cnc1N.Cl [GW412617]
MEK2
  %Inh: 12%
MEK3
  %Inh: 0%
MEK4
  %Inh: 34%
MEK5
  %Inh: 55%
MEK6
  %Inh: 0%
MELK
  %Inh: 36%
MERTK
  %Inh: 26%
MET
  %Inh: 0%
MINK
  %Inh: 40%
MKK7
  %Inh: 1%
MKNK1
  %Inh: 13%
MKNK2
  %Inh: 3%
MLCK
  %Inh: 0%
MLK1
  %Inh: 0%
MLK2
  %Inh: 15%
MLK3
  %Inh: 32%
MRCKA
  %Inh: 0%
MRCKB
  %Inh: 4%
MST1R
  %Inh: 38%
MST1
  %Inh: 1%

## CS(=O)(=O)c1ccc(-c2nc3n(c2-c2ccncc2)CCC3)cc1 [SKF-105942]
MEK2
  %Inh: 0%
MEK3
  %Inh: 0%
MEK4
  %Inh: 8%
MEK5
  %Inh: 15%
MEK6
  %Inh: 0%
MELK
  %Inh: 0%
MERTK
  %Inh: 24%
MET
  %Inh: 0%
MINK
  %Inh: 1%
MKK7
  %Inh: 0%
MKNK1
  %Inh: 9%
MKNK2
  %Inh: 6%
MLCK
  %Inh: 0%
MLK1
  %Inh: 0%
MLK2
  %Inh: 0%
MLK3
  %Inh: 1%
MRCKA
  %Inh: 14%
MRCKB
  %Inh: 2%
MST1R
  %Inh: 19%
MST1
  %Inh: 0%
